From PubChem
HEK293 tox: qHTS of GLP-1 Receptor Inverse Agonists: Cytotox Screen; HEK293 cAMP-luciferase reporter cells, luminescence, 24 h; Potency, µM (series often up to 38.3 µM), without a hit: at the highest dose activity change, negative = inhibition, hits mostly inhibitors; 410,000 tested, 0.13% active; AID 624418, 2012;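 further: loss of luciferase light is scored as toxicity; on the % scale 0 is the no-effect control and ±100 the full control effect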
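Here, cytotoxicity is scored as loss of luminescence. The MLSMR collection was tested on cells seeded in medium containing 10% Nu serum, with a 24 hr compound exposure preceded by 12 hours of culture.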
VP16 counter: VP16 counterscreen qHTS for inhibitors of ROR gamma transcriptional activity; Potency, µM (highest dose often 53.6 µM), for inactives: top-dose activity, negative = inhibition, most hits filed as inhibitors; Drosophila S2 Gal4-VP16 UAS-luciferase, luminescence, 20 h; 310,000 tested, 3.5% active;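 further: Gal4-VP16 expression switched on by copper sulfate through the metallothionein promoter; on the % scale 0 is the no-effect control and ±100 the full control effect; nearly all actives have a fitted effect of over 50% in size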
GLP1R ag: qHTS of GLP-1 Receptor Agonists. AID 624172, 2012. Glucagon-like peptide 1 receptor (Homo sapiens), P43220. HEK293 GLP-1R CRE-luciferase, luminescence, 4-6 h; cells express a hypersensitive GLP-1R form. Potency, µM (series often up to 45.6 µM), for inactives: at the top dose activation, hits mostly activators. 380,000 tested, 0.007% active; further: % of control where 0% means no effect
Target sequence (P43220 whole entry, looked up): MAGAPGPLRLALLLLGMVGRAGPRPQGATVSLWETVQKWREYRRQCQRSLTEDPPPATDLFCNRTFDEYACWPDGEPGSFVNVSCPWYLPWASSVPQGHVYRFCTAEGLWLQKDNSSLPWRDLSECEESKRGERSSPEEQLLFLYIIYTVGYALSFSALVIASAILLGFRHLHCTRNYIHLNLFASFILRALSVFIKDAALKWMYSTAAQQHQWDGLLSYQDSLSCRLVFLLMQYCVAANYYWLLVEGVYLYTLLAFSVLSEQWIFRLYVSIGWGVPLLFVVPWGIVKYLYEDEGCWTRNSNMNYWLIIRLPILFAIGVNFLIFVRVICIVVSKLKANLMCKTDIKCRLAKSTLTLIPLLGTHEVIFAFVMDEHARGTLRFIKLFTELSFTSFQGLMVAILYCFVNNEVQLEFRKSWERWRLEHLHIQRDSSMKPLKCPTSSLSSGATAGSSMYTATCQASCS
GLP-1R inv ag: qHTS of GLP-1 Receptor Inverse Agonists (Inhibition Mode) | Glucagon-like peptide 1 receptor (Homo sapiens), P43220 | HEK293 GLP-1R CRE-luciferase, luminescence, 24 h; GLP-1R form is constitutively active | Potency, µM (doses to about 38.3 µM), for inactives: at the highest dose activity change, negative = inhibition, hits mostly inhibitors | 410,000 tested, 1.6% active | AID 624417, 2012; further: on the % scale 0 is the no-effect control and ±100 the full control effect; nearly all actives have a fitted effect of over 55% in size
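Readout was luciferase luminescence, measured 12 min after detection reagent at room temperature. Beforehand, GLP-1R reporter HEK293 cells had sat 12 h, then received compounds for 24 hr at 37 deg C.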
RORg inh: qHTS for inhibitors of ROR gamma transcriptional activity; Potency, µM (highest dose often 53.6 µM), without a hit: at the top dose activity change, negative = inhibition, usual class: inhibitors; Nuclear receptor ROR-gamma (Mus musculus), P51450; Drosophila S2 Gal4-RORgamma UAS-luciferase reporter, 20 h; AID 2551, 2010; 310,000 tested, 5.4% active; further: on the % scale 0 is the no-effect control and ±100 the full control effect; nearly all actives have a fitted effect of over 60% in size
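Stably transfected Drosophila Schneider cells are the test system, with ROR gamma fused to Gal4 and luciferase under UAS control; luminescence is read after 20 hr of 700 uM copper sulfate induction at ambient temperature.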
An asterisk follows results filed as active; [ ] = another dose, or the depositor's remark. Most compounds without a hit are left out; they make up all but 5.9% or so of the library. The call rests on the fitted dose curve; in most records, active means well fitted curve in the direction sought with a large enough effect; inconclusive means small, poorly fitted or top-dose-only effect, or another doubt; inactive means no such curve, though single readings can be large; an effect the other way counts as inactive or inconclusive. Potency means the concentration at half of the fitted maximal effect.

What do the screens show for `CCCCCC(=O)N=Nc1c(O)[nH]c2ccc([N+](=O)[O-])cc12`?
HEK293 tox: 11.8%; VP16 counter: -3.7%; GLP1R ag: 0.7%; GLP-1R inv ag: 21.1%; RORg inh: -3.4%

Results for O=C(O)CCCn1cc(NC(=O)c2c(F)cccc2F)cn1 ?
HEK293 tox: 7.4%; VP16 counter: -1.4%; GLP1R ag: 0.3%; GLP-1R inv ag: 18.3%; RORg inh: -25.7%

How did C/C(=N\OCC(=O)N/N=C/c1ccc(C)cc1O)c1cccs1 do in these assays?
HEK293 tox: inconclusive; VP16 counter: 2.82µM*; GLP1R ag: 3.1%; GLP-1R inv ag: 0.0%; RORg inh: 0.501µM*

Results for COc1ccccc1C(=O)N(CCN(C)C)c1nc2cc(C)cc(C)c2s1 ?
HEK293 tox: -17.0%; VP16 counter: -2.6%; GLP1R ag: 8.4%; GLP-1R inv ag: 11.2µM*; RORg inh: -21.6%

How did CCc1nc(N2CCCCC2C(=O)O)c2oc3ccccc3c2n1 (stereo not drawn) do in these assays?
HEK293 tox: -7.1%; VP16 counter: 2.6%; GLP1R ag: -0.8%; GLP-1R inv ag: -1.6%; RORg inh: 21.6%

How did Cc1nc2ccccc2n1Cc1ccc(Cl)cc1 do in these assays?
HEK293 tox: -1.4%; VP16 counter: 10µM*; GLP1R ag: 2.7%; GLP-1R inv ag: -24.4%; RORg inh: inconclusive

Results for O=C(Nc1nnc(-c2ccc3c(c2)OCCO3)o1)c1ccc(Cc2ccccc2)cc1 ?
HEK293 tox: 11.0%; VP16 counter: 7.08µM*; GLP1R ag: 1.1%; GLP-1R inv ag: 2.2%; RORg inh: 5.62µM*

Results for CCCCCC(=O)N1C[C@H](O)[C@@H](n2cc(-c3ccc(F)cc3)nn2)C[C@@H]1c1ccc(OC)cc1 ?
HEK293 tox: -23.8%; GLP1R ag: 5.3%; GLP-1R inv ag: 11.2µM*

Results for COc1cccc(N2CCN(C(=O)C3CCCN(c4ncnc5c4nc4n5CCCCC4)C3)CC2)c1 (stereo not drawn) ?
HEK293 tox: inconclusive; VP16 counter: -3.2%; GLP1R ag: 10.0%; GLP-1R inv ag: 4.47µM*; RORg inh: 42.7%

Results for C[C@H]1COC(=O)[C@H]2CCCN2C(=O)[C@@H](C)COC(=O)[C@H](Cc2ccccc2)NC1=O ?
VP16 counter: 7.0%[10 µM]; RORg inh: 2.7%[10 µM]

What do the screens show for `Cc1ccc(Cl)cc1NC(=O)Cn1c(=O)n(C(C)C)c(=O)c2oc3ccccc3c21`?
HEK293 tox: -8.2%; GLP-1R inv ag: 6.1%

What do the screens show for `CCOCCCn1c(=S)[nH]c2cc(C(=O)N3CCOCC3)ccc2c1=O`?
HEK293 tox: 5.7%; VP16 counter: -5.1%; GLP1R ag: 5.5%; GLP-1R inv ag: 4.8%; RORg inh: -9.3%

How did COc1ccc(C2c3ccc4ccccc4c3Oc3ncn(CCO)c(=N)c32)cc1 (stereo not drawn) do in these assays?
HEK293 tox: -25.9%; VP16 counter: inconclusive; GLP1R ag: 14.1%; GLP-1R inv ag: inconclusive; RORg inh: inconclusive

Results for COCCn1c(=O)c(-c2ccc(Cl)cc2)nc2cnc(Oc3cccc(Cl)c3)nc21 ?
VP16 counter: 2.5%; RORg inh: -22.7%

Results for O=C(NC1CCCCCCC1)c1cccc(Cl)c1 ?
HEK293 tox: -8.9%; VP16 counter: inconclusive; GLP1R ag: 17.5%; GLP-1R inv ag: inconclusive; RORg inh: 38.8%

How did COc1ccc(Cn2c(=O)c3cccnc3n(Cc3cccc(F)c3)c2=O)cc1 do in these assays?
HEK293 tox: 6.1%; GLP-1R inv ag: -8.6%

How did COc1ccc(N=C2S/C(=C\c3ccc(N4CCOCC4)o3)C(=O)N2CCc2c[nH]c3ccccc23)cc1 do in these assays?
VP16 counter: 5.01µM*; RORg inh: 6.31µM*

Results for COc1cccc(NC(=O)NCCC2=CCCCC2)c1 ?
HEK293 tox: -21.6%; VP16 counter: 17.3%; GLP1R ag: 10.3%; GLP-1R inv ag: inconclusive; RORg inh: 19.2%

How did COc1ccc(-n2cc(CNCCCn3ccnc3)c(-c3cccc(F)c3)n2)cc1 do in these assays?
HEK293 tox: 4.4%; VP16 counter: 31.6µM*; GLP1R ag: 15.9%; GLP-1R inv ag: inconclusive; RORg inh: 11.2µM*

How did CN(C)S(=O)(=O)c1cccc(NC(=S)N/N=C/C(c2ccccc2)c2ccccc2)c1 do in these assays?
HEK293 tox: inconclusive; VP16 counter: 5.01µM*; GLP1R ag: 11.8%; GLP-1R inv ag: 0.0%; RORg inh: 3.55µM*

How did Fc1ccc(C2=NNC(=NCc3ccccc3)SC2)cc1F do in these assays?
HEK293 tox: inconclusive; VP16 counter: -26.0%; GLP1R ag: 5.6%; GLP-1R inv ag: inconclusive; RORg inh: 14.1µM*

What do the screens show for `N/C(=N\c1nc2ccccc2o1)NC(=O)/C=C/c1ccccc1`?
HEK293 tox: -6.9%; VP16 counter: -20.3%; GLP1R ag: 8.2%; GLP-1R inv ag: -9.4%; RORg inh: -42.0%

What do the screens show for `O=C(NNc1ccccc1)C(=O)NNS(=O)(=O)c1ccc([N+](=O)[O-])cc1`?
HEK293 tox: inconclusive; VP16 counter: 16.3%; GLP1R ag: -0.1%; GLP-1R inv ag: 3.16µM*; RORg inh: 3.1%

How did O=C1CCCC=C1[C@H](O)c1ccc([N+](=O)[O-])cc1 do in these assays?
VP16 counter: -3.9%[10 µM]; RORg inh: 18.3%[10 µM]

What do the screens show for `Cc1ccc2nc(-c3ccc(N)cc3)sc2c1`?
HEK293 tox: -8.0%; VP16 counter: 10µM*; GLP1R ag: -5.7%; GLP-1R inv ag: 4.47µM*; RORg inh: 4.47µM*

What do the screens show for `COc1ccccc1N1CCN(C(=O)C2CCC(Cn3c(=S)[nH]c4ccccc4c3=O)CC2)CC1` (stereo not drawn)?
HEK293 tox: 3.4%; VP16 counter: 5.01µM*; GLP1R ag: 4.8%; GLP-1R inv ag: -8.9%; RORg inh: 2.51µM*

What do the screens show for `Cc1cc(C)cc(NC(=O)C2C3C=CC4(O3)C2C(=O)N(CCN2CCCCC2)C4C(=O)NC2CCCCC2)c1` (stereo not drawn)?
HEK293 tox: 6.3%; VP16 counter: -18.6%; GLP1R ag: 1.3%; GLP-1R inv ag: -17.5%; RORg inh: 1.2%

What do the screens show for `O/N=C/c1ccc2ccccc2n1`?
HEK293 tox: -2.7%; VP16 counter: -5.0%; GLP1R ag: 12.2%; GLP-1R inv ag: 29.9%; RORg inh: -29.5%

Results for Cc1ccc(Cc2nc3ccccc3n2C(CCc2ccccc2)c2nc3ccccc3[nH]2)cc1 (stereo not drawn) ?
HEK293 tox: 5.3%; GLP-1R inv ag: 23.7%

What do the screens show for `O=C(Oc1c(Cl)cc(Cl)c2cccnc12)N1CCOCC1`?
HEK293 tox: 4.0%; VP16 counter: 16.1%; GLP1R ag: 0.0%; GLP-1R inv ag: -3.7%; RORg inh: -38.5%
